These results are taken from ChEMBL document CHEMBL4513216, “Probing the Open Global Health Chemical Diversity Library for Multistage-Active Starting Points for Next-Generation Antimalarials” (ACS Infect Dis, 2020).

Molecules are shown by their SMILES. About 8,600 (12%) of roughly 69,000 compounds showed an effect of 50% or more. Many of the other results were omitted from the sample, so strong results are more common in it than they were.

For the assay, the system named is Plasmodium berghei. The assay is described as follows: Screen against P. berghei liver stage (PbLuc), transformed with Luciferase, at 10uM. It is filed as functional, HepG2. The settings on record: tested at 10 uM.
As for `NC(=O)[C@@H]1CN2CCN(C(=O)C3CC3)C[C@@H]2[C@H]1c1ccccc1`, the INHIBITION came out at 16.9%.
As to `Cc1c(CN2CC[C@@H](N3CCC(O)CC3)[C@H](O)C2)[nH]c2ccc(Cl)cc12`, the INHIBITION is given as 36.2%.
Next, `Cc1nn(C)c(C)c1C1CCCN1CC(=O)NCc1ccccn1` (configuration not stated): 26.5%; `Cc1cc2c(c(=O)n1CCC(=O)O)C=CC(C)(C)O2`: 10.9%; `Cc1nc(CCN2CCCCC2)n(-c2ccc(F)cc2)n1`: -8.19%.
`N#Cc1ccc(N2CCC3(CCC(=O)N3Cc3cccnc3)CC2)nc1`: the INHIBITION is 27.6%.
In the case of `CC(C)=CCN1C[C@@H]2CC[C@H]1CN(Cc1coc(C)n1)C2`, the INHIBITION is given as 55%.
For the molecule `O=C(NC1CC1)[C@@H]1C[C@@H]2CCN(Cc3ccccc3)C[C@@H]2O1`, the INHIBITION is reported as 47.4%.
In the case of `CCN(CC)C(=O)[C@@H]1C[C@@H](NC(=O)c2ccoc2)CN1C`, the INHIBITION amounted to 6.88%.
As to `Cc1ccccc1C(=O)N1CC[C@@H]2CN(c3ncccn3)CCO[C@@H]2C1`, the INHIBITION is recorded as 47.4%.
With `O=c1ccc(-n2ccnc2)nn1CCNS(=O)(=O)c1ccc(F)c(Cl)c1`, the INHIBITION is -1.99%.
`CC(O)(CNC(=O)NCCc1ccc2c(c1)CCO2)c1ccsc1` (configuration not stated): the INHIBITION is recorded as 30.8%.
`CN(C)c1nc2sc(C(=O)N3CCN(C(=O)OC(C)(C)C)CC3)cc2s1`: the INHIBITION is reported as -9.39%.
As for `c1cnc(N2CCCC(c3n[nH]c4ncccc34)C2)nc1` (configuration not stated), the INHIBITION was -27.1%.
Next, `Cc1cccc(COC[C@]23COC[C@H]2CN(C(=O)c2ccsc2)C3)n1`: -29.9%; `CC(=O)NCC1CCN(Cc2nc(C3CC3)no2)CC1`: 57.5%.
On to `COc1cccc(C2CCCN2C(=O)CC2=CSC3=NCCCN23)c1` (configuration not stated), for which the INHIBITION is on record as -11.6%.
Turning to `Cc1ccc(S(=O)(=O)Nc2c(C)nn(C)c2C)cc1C`, the INHIBITION is recorded as 45.7%.
As to `CCOc1ccc([C@@H]2N[C@H](c3nccs3)Cc3ccsc32)cc1OC`, the INHIBITION is listed as 69.25%.
For `Cc1nc(C)n(CC2CN(CCOc3cccc(C#N)c3)CCO2)n1` (configuration not stated), the INHIBITION is listed as -5.07%.
In the case of `CC(NC(=O)NCc1ccccn1)c1cccs1` (configuration not stated), the INHIBITION is listed as -5.26%.
Next, `CN1CCN(C(=O)[C@@H]2C[C@@H]3CCN(c4cccc(F)c4)C[C@H]3O2)CC1`: 23.3%; `CCCNC(=O)c1ccc(S(=O)(=O)NCC2(O)CCCNC2)cc1` (configuration not stated): 43.4%.
Turning to `Cc1ccnc(NCC2(N(C)C)CCOCC2)n1`, the INHIBITION worked out at -24%.
The figure for `Cc1[nH]nc(CCC(=O)NCC2COc3ccccc3C2)c1C` (configuration not stated) is 13.7%; for `COc1ccc2[nH]cc(C(=O)CNc3nccs3)c2c1` it is 12.8%; for `Cc1nc(CCNC(=O)NC2CCCc3c2cnn3CCO)cs1` (configuration not stated) it is 26.9%.
The figure for `COc1cc(Cl)cc(CN2CCCC(N3CCCC3)C2)c1OC` (configuration not stated) is 77.6%; for `COc1ccc2cc(C3CN(C(=O)CCNC(C)=O)CCO3)ccc2c1` (configuration not stated) it is 81.9%; for `CCNC(=O)NCCc1csc(N2CCCC2)n1` it is 39.7%.
Consider `Cn1cc2c(n1)C(CNCC1CCOCC1)OCC2` (configuration not stated), for which the INHIBITION was found to be -4.02%.
The figure for `CCOC(=O)[C@H]1[C@@H](O)C(=O)N(C)C12CCN(C(=O)CC(C)C)CC2` is 22.2%.
Next, `Cc1ncsc1CCN(C)C(=O)CCc1nc2cccnc2n1C`: -51%.
In the case of `O=c1n(Cc2cccc(C(F)(F)F)c2)nc2ncccn12`, the INHIBITION came out at -39.3%.
The figure for `CC(C)(C)n1cc(C2=CCN(CCc3ccccc3)CC2)cn1` is 50.2%; for `CCOc1ccc(Cl)c(C(=O)N2CCCN(CC(N)=O)CC2)n1` it is 47%; for `COc1ccc(OCc2nc(C(=O)N3CCCNC(=O)C3)co2)cc1` it is 53.6%.
For `CC1CCCN(C(=O)c2ccn(COc3ccccc3)n2)C1` (configuration not stated), the INHIBITION is on record as 27.5%.
Regarding `COC(=O)C1CCN(c2cc(C)nc(-c3ccncc3)n2)CC1`, the INHIBITION came out at -53.5%.
Next, `Cc1ncnc2c1CCN(C(=O)c1cccn1C)CC2`: -0.388%; `CCN1C(=O)CCC12CCC(NC(=O)c1cnccn1)CC2` (configuration not stated): -43%; `Cn1nc(C2CCCN2)c2c(C(=O)NCC(F)(F)F)cc(C3CC3)nc21` (configuration not stated): 28.4%.
Next, `O=C(NCCOc1ccc2c(c1)OCO2)N1CCC1`: 23.4%.
For the molecule `O=C(NCC(F)(F)F)C1CSCN1S(=O)(=O)c1cccc(F)c1` (configuration not stated), the INHIBITION was found to be -16.6%.
As for `Cc1ccc(S(=O)(=O)N(CCO)C2CC2)cc1N(C)C`, the INHIBITION was 21.3%.
Next, `CCOc1ccccc1CNC(=O)NCC(c1cnn(C)c1)N(C)C` (configuration not stated): 62.8%; `O=c1c(S(=O)(=O)N2CCCC2)cccn1Cc1ccc(F)cc1Cl`: 24.2%.
With `N#Cc1cccc(CN2CCN(Cc3cscn3)CC2)c1`, the INHIBITION stood at 66.4%.
On to `CN(CC1(C)COC1)C(=O)c1cc(-c2cnn(C)c2)nc2ccccc12`, for which the INHIBITION is reported as 9.7%.
Consider `Cc1nccc(NCc2cc3n(n2)CCCN(S(C)(=O)=O)C3)n1`, for which the INHIBITION is 24.9%.
As to `CN(Cc1ccccn1)C1CCCN(c2cccnn2)C1` (configuration not stated), the INHIBITION is 7.12%.
For `Cc1nc(CO[C@@H]2CN(Cc3ccc(F)cc3)[C@@H]3COC[C@@H]32)cs1`, the INHIBITION is reported as 23.6%.
